{
  "source": "PubChem BioAssay (NCATS)",
  "note": "Unmarked numbers belong to inactive results. The source made the active and inactive calls. Calls follow the shape of the dose curve; as a rule, active = well fitted inhibition curve with a large enough effect; inconclusive = small, poorly fitted or top-dose-only effect; inactive = flat fitted curve, though single readings scatter. Where a SMILES comes first, the peptide text is derived from it. Bridges are numbered along the chain shown (N, C = ends). [ ]: non-standard residue; d: D form. dPhe(4-Cl) = N[C@H](Cc1ccc(Cl)cc1)C(=O)O; d2Nal = N[C@H](Cc1ccc2ccccc2c1)C(=O)O; NMeY = CN[CH](Cc1ccc(O)cc1)C(=O)O; dCit = NC(=O)NCCC[C@@H](N)C(=O)O; d3Pal = N[C@H](Cc1cccnc1)C(=O)O",
  "data": [
    {"target": "Luciferin 4-monooxygenase (Photinus pyralis) (UniProt P08659)", "assay": "Primary firefly luciferase (FLuc) qHTS assay for identification of artifact compounds. (AID 1845220); also: nearly all actives have a fitted effect of over 60% in size; also: potency is read from the fitted curve at half-maximal effect", "details": "purified firefly luciferase, luminescence, 5 min; series mostly up to 54.1 µM; activity change, negative = inhibition: at the top concentration", "excerpt": "PI: Alexander Tropsha Ph.D.\nUNC Eshelman School of Pharmacy\nUniversity of North Carolina, Chapel Hill, North Carolina\nHits from high-throughput screening (HTS) of chemical libraries are often false positives due to their interference with the assay detection technology. In response to this problem, we generated the largest publicly available library of chemical liabilities and developed a free webtool to predict HTS artifacts, both of which are described herein. More specifically, we generated, curated, and integrated HTS datasets for thiol reactivity, redox activity, and luciferase (firefly and nano) activity. Using these curated datasets, we developed and validated several Quantitative Structure-Interference Relationship (QSIR) models to predict nuisance behavior. […] These models were employed for virtual profiling of the National Center for Advancing Translational Science's (NCATS) in-house library, and 256 compounds for each assay were selected for the experimental validation of nuisance behavior. The BA for these external predictions ranged from 58 to 78% for compounds within the applicability domains of the models. […] The models developed in this study, along with aggregation models previously developed by our group (SCAM Detective) were implemented in \"Liability Predictor,\" an online tool which may be used as part of chemical library design or for triaging HTS hits. Both the models and the curated datasets are publicly available at https://liability.mml.unc.edu/.\nSEQUENCE No. (e.g., 1, 2, 3, etc.); […] (e.g., Cells, Incubation, Reagent, etc.); VALUE; DESCRIPTION.\n1; Reagent; 3 uL; Luciferase substrate mixture.\n2; Compounds and control; 16 nL; Kalypsis pin tool (Wako USA) equipped with a 1536-well pin head.\n4; Reagent; 1 uL; Luciferase enzyme.\n6; Detection; Luminescence, ViewLux microplate reader.\nNOTES (numbers refer to Sequence numbers above)\n1. 3 uL of luciferase substrate mixture containing D-luciferin and ATP (final concentrations of 10 uM and 10 uM, respectively) in assay buffer (10 mM Mg-acetate, 0.01% Tween-20, 0.05% bovine serum albumin, 50 mM Tris acetate, pH 7.6) was dispensed into all wells of a 1536-well assay plate (solid-bottom white plate; Greiner Bio One, Monroe, NC).\n2. A Wako Pin-tool (Wako Automation, Richmond, VA) was used to transfer 16 nL of compounds (consisting of 7-plates in qHTS format, final concentration range 18.3 nM to 114 uM) or control PTC124 (final concentration range 1.22 nM to 40 uM).\n3. 15 min. incubation at room temperature protected from light.\n4. 1 uL of luciferase enzyme (final concentration 10 nM, Photinus pyralis luciferase) or buffer was dispensed for a final assay volume of 4 uL.\n5. Plates were centrifuged (121xg, 15 seconds) and incubated for 5 minutes.\n6. Samples were read for luminescence on a ViewLux CCD imager (PerkinElmer). Data were normalized to no-enzyme (0% activity) and no-inhibitor (DMSO; 100%) controls and the resulting percent inhibition data were fitted to a 4-parameter Hill equation using NCATS in-house software.", "values": [
      {"molecule": "CC(=O)OC1CC2C3(C)CCC(OC(=O)CC(=O)O)C(C)(C)C3CCC2(C)C2(C)CCC(C3(C)CCC(=O)O3)C12", "note": "(stereo not given)", "activity change, negative = inhibition": "0.956% [at 25.7 µM]"},
      {"molecule": "CC1(C)CC[C@]2(C(=O)O[C@@H]3O[C@H](CO)[C@@H](O)[C@H](O)[C@H]3O)CC[C@]3(C)C(=CCC4[C@@]5(C)C[C@@H](O)[C@H](O)C(C)(C)C5CC[C@]43C)C2[C@@H]1O", "note": "(stereo not given in full)", "activity change, negative = inhibition": "0.489% [at 25.7 µM]"},
      {"molecule": "COCCOc1cnc2ccn([C@H](C)c3nnc4c(F)cc(-c5cnn(C)c5)cn34)c(=O)c2c1", "activity change, negative = inhibition": "-8.48%"},
      {"molecule": "c1cc(Nc2cc(C3CC3)[nH]n2)nc(Nc2ccc3nc[nH]c3c2)n1", "activity change, negative = inhibition": "-1.57%"},
      {"molecule": "C[C@@H]1C(=O)O[C@H](C)[C@H]1CC(=O)[C@](C)(O)[C@H]1CC[C@@]2(O)C3=CC(=O)[C@@H]4C[C@@H](O)[C@@H](O)C[C@]4(C)C3CC[C@]12C", "note": "(stereo not given in full)", "activity change, negative = inhibition": "-8.05% [at 25.7 µM]"},
      {"molecule": "CC(=O)N[C@H](Cc1ccc2ccccc2c1)C(=O)N[C@H](Cc1ccc(Cl)cc1)C(=O)N[C@H](Cc1cccnc1)C(=O)N[C@@H](CO)C(=O)N[C@@H](Cc1ccc(O)cc1)C(=O)N[C@H](CCCNC(N)=O)C(=O)N[C@@H](CC(C)C)C(=O)N[C@@H](CCCN=C(N)N)C(=O)N1CCC[C@H]1C(=O)N[C@H](C)C(N)=O", "note": "(Ac-[d2Nal][dPhe(4-Cl)][d3Pal]SY[dCit]LRP[dA]-NH2)", "activity change, negative = inhibition": "0.6% [at 25.7 µM]"},
      {"molecule": "Cc1csc(NC(=O)c2ccc(COc3cccc(Cl)c3)o2)n1", "activity change, negative = inhibition": "-19.1%"},
      {"molecule": "O=C(CN1C(=O)C2(CCCC2)NCC1c1cc(F)cc(F)c1)Nc1ccc2c(c1)CC1(C2)C(=O)Nc2ncccc21", "note": "(stereo not given)", "outcome": "inactive"},
      {"molecule": "CC1(C)CC[C@]2(C(=O)O)CC[C@]3(C)C(=CCC4[C@@]5(C)CC[C@H](O[C@@H]6O[C@H](C(=O)O)[C@@H](O[C@@H]7OC[C@@H](O)[C@H](O)[C@H]7O)[C@H](O)[C@H]6O)C(C)(C)C5CC[C@]43C)C2C1O", "note": "(stereo not given in full)", "activity change, negative = inhibition": "-5.38% [at 25.7 µM]"},
      {"molecule": "CCC(C)C1NC(=O)C2CCCN2C(=O)C(NC(C)=O)C(C)OC(=O)C(Cc2ccc(OC)cc2)N(C)C(=O)C2CCCN2C(=O)C(C(C)C)NC1=O", "note": "(stereo not given) (Ac-TPIVP[NMeY](Me); ester 1-C; configuration not given here)", "activity change, negative = inhibition": "-6.78% [at 25.7 µM]"},
      {"molecule": "CC(C)(C)NCCCNC(=O)c1cccc(Br)c1", "outcome": "inactive"},
      {"molecule": "C[C@@H]1C[C@H]2O[C@@H]2/C=C\\C=C\\C(=O)Cc2c(Cl)c(O)cc(O)c2C(=O)O1", "activity change, negative = inhibition": "-8.64% [at 11.6 µM]"},
      {"molecule": "OC/C=C/C=C/[C@H]1Cc2cc(O)cc(O)c2O1", "activity change, negative = inhibition": "-7.43%"},
      {"molecule": "CC(O)/C=C/C1C(C)C(O[C@@H]2O[C@H](CO)[C@@H](O)[C@H](O)[C@H]2O)C(O)CC1(C)C", "note": "(stereo not given in full)", "activity change, negative = inhibition": "-9.21%"},
      {"molecule": "CCCN1CCN(c2ccc(C(=O)NC3(C(=O)NCC#N)CCCCC3)cc2)CC1", "activity change, negative = inhibition": "-12.1%"},
      {"molecule": "CCOc1cc(C(=O)N2CCC(N3CCN(C)CC3)CC2)ccc1Nc1ncc2c(n1)N(C1CCCC1)c1ccccc1C(=O)N2C", "activity change, negative = inhibition": "1.23%"},
      {"molecule": "COC(=O)CC(C)(O)CC(=O)OCc1ccc(O[C@@H]2O[C@H](CO)[C@@H](O)[C@H](O)[C@H]2O)cc1", "note": "(stereo not given in full)", "activity change, negative = inhibition": "0.0797% [at 25.7 µM]"},
      {"molecule": "CC(C)=CCC[C@](C)(O[C@@H]1O[C@H](CO)[C@@H](O)[C@H](O)[C@H]1O)[C@H]1CC[C@]2(C)[C@@H]1[C@H](O)CC1[C@@]3(C)CC[C@H](O)C(C)(C)C3[C@@H](O[C@@H]3O[C@H](CO)[C@@H](O)[C@H](O)[C@H]3O[C@@H]3OC[C@@H](O)[C@H](O)[C@H]3O)C[C@]12C", "note": "(stereo not given in full)", "activity change, negative = inhibition": "-4.76% [at 11.6 µM]"},
      {"molecule": "CC1CCCCN1S(=O)(=O)c1ccc(N2CCCC2=O)cc1", "note": "(stereo not given)", "activity change, negative = inhibition": "-2.84%"},
      {"molecule": "CCn1cc(NC(=S)Nc2cc(Cl)ccc2OC)c(C(N)=O)n1", "outcome": "inactive"},
      {"molecule": "C#CC[C@H](c1nc2cc(Cl)ccc2c(=O)n1Nc1ccccc1)N(CCCN)C(=O)c1cccc(Cl)c1F", "activity change, negative = inhibition": "3.19%"},
      {"molecule": "COC1C(=O)CCC2(CO2)C1(O)C1(C)OC1CC=C(C)C", "note": "(stereo not given)", "activity change, negative = inhibition": "-14%"},
      {"molecule": "CN[C@H](C(=O)N[C@H](C(=O)N(C)[C@H](/C=C(\\C)C(=O)O)C(C)C)C(C)(C)C)C(C)(C)c1ccccc1", "activity change, negative = inhibition": "-4.73%"},
      {"molecule": "CC[C@H]1OC(=O)[C@H](C)[C@@H](O[C@H]2C[C@@](C)(OC)[C@@H](O)[C@H](C)O2)[C@H](C)[C@@H](O[C@@H]2O[C@H](C)C[C@H](N(C)C)[C@H]2O)[C@](C)(O)C[C@@H](C)C(=O)[C@H](C)[C@H]2OC(=O)O[C@@]21C", "outcome": "inactive"},
      {"molecule": "COc1cc2ncnc(Nc3cccc(O)c3)c2cc1OC", "activity change, negative = inhibition": "2.04%"},
      {"molecule": "CC1=CC(=O)CC2C1(O)CCC(C)C21CC(c2ccoc2)OC1=O", "note": "(stereo not given)", "activity change, negative = inhibition": "-13.2%"},
      {"molecule": "Cc1c(F)cc(C(=O)NC2CC2)cc1-c1c(F)cn2c(C(C)(C)C)nnc2c1F", "activity change, negative = inhibition": "-8.38%"},
      {"molecule": "CC(NC(=O)CCc1nc2ccccc2c(=O)[nH]1)c1ccccc1", "note": "(stereo not given)", "activity change, negative = inhibition": "-1.76%"},
      {"molecule": "CC12CCC(OC3OC(CO)C(O)C(OC4OC(CO)C(O)C(O)C4O)C3O)CC1CCC1C2CCC2(C)/C(=C3/COC(=O)C3)CCC12O", "note": "(stereo not given)", "activity change, negative = inhibition": "-0.953% [at 25.7 µM]"},
      {"molecule": "Cc1ccc(F)cc1C(=O)Nc1ccc(C(=O)N2Cc3cccn3Cc3ccccc32)c(Cl)c1", "activity change, negative = inhibition": "1.65%"},
      {"molecule": "C[C@@H]1O[C@@H](O[C@H]2[C@H](O)[C@@H](O[C@@H]3O[C@H](CO)[C@@H](O)[C@H](O[C@@H]4O[C@H](CO)[C@@H](O)[C@H](O)[C@H]4O)[C@H]3O)[C@H](O[C@H]3CC[C@@]4(C)C(=CC[C@@H]5C4CC[C@@]4(C)C5C[C@@H]5OC6(CC[C@@](C)(CO[C@@H]7O[C@H](CO)[C@@H](O)[C@H](O)[C@H]7O)O6)[C@@H](C)[C@@H]54)C3)O[C@@H]2CO)[C@H](O)[C@H](O)[C@H]1OC1OC(CO)C(O)C(O)C1O", "note": "(stereo not given in full)", "activity change, negative = inhibition": "2.07% [at 11.6 µM]"},
      {"molecule": "CC(=O)O[C@H]1C[C@@](O)(C(C)C)C2[C@@H](OC(=O)c3ccc(O)cc3)C[C@@]3(C)O[C@H]3C[C@]21C", "note": "(stereo not given in full)", "activity change, negative = inhibition": "-3.08% [at 25.7 µM]"},
      {"molecule": "N#CC(c1ccnc(OCc2ccc(CN3CCOCC3)cc2)n1)c1nc2ccccc2s1", "note": "(stereo not given)", "Potency": "426 nM (active)"},
      {"molecule": "COc1cc(C)c(C(=O)Oc2cc(C)c(C(=O)Oc3cc(C)c(C(=O)NC(C)C(=O)O)c(O)c3)c(O[C@@H]3O[C@H](CO)[C@@H](O)[C@H](O)[C@H]3OC(C)=O)c2)c(OC)c1", "note": "(stereo not given in full)", "activity change, negative = inhibition": "-2.23% [at 25.7 µM]"},
      {"molecule": "CS(=O)(=O)N(CC(=O)NCC1CC1)c1cc(C(F)(F)F)ccc1Cl", "activity change, negative = inhibition": "-3.19%"},
      {"molecule": "Cc1[nH]c2ccccc2c1C1=C(NCCc2ccc(F)cc2)C(=O)N(C)C1=O", "outcome": "inactive"},
      {"molecule": "CN(C)C/C=C/C(=O)Nc1cc2c(Nc3ccc(F)c(Cl)c3)ncnc2cc1OC1CCOC1", "note": "(stereo not given)", "outcome": "inactive"},
      {"molecule": "O=[N+]([O-])c1cccc2[nH]c(CNc3nc(N4CCOCC4)nc4c3ncn4-c3ccsc3)nc12", "activity change, negative = inhibition": "4.67%"},
      {"molecule": "C=C(CO[C@@H]1O[C@H](CO[C@@H]2OC[C@](O)(CO)[C@H]2O)[C@@H](O)[C@H](O)[C@H]1O)C1Cc2cc(C(C)=O)ccc2O1", "note": "(stereo not given in full)", "outcome": "inactive [at 25.7 µM]"},
      {"molecule": "Cc1c(C(=O)N2CCOc3ccc(-c4ccc(N)nc4)cc3C2)ccc(S(C)(=O)=O)c1F", "outcome": "inactive"}
    ]}
  ]
}
